# Where “and” joins values, the source holds several entries; their conditions need not be identical. Equal values may be shown once. Calls of active or inactive are those of the source.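 The calls were made as follows: active = relative GCLC transcription at 1 µM of at least 250%; inconclusive = relative GCLC transcription at 1 µM between 200% and 250%; inactive = relative GCLC transcription at 1 µM under 200%.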
# Experiment: qHTS of Nrf2 Activators: Hit Validation in GCLC Induction Assay
# Details: Hepa1c1c7 cells, GCLC mRNA qPCR, 24 h; at 1 µM; stronger effect = higher value
# Description: Many diseases have some form of oxidative stress injury and ties to inflammation, causing a host of problems for the patient. The antioxidant response element (ARE) plays an important role in alleviating the harmful effects of oxidative stress. The antioxidant response element (ARE) is a transcriptional regulatory element involved in the activation of genes coding for a number of antioxidant proteins and detoxifying enzymes. These enzymes work in concert to protect tissues from oxidative insults and chemical toxicities in human hepatocytes and immune cells. The protective effects of ARE activation are primarily triggered through Nrf2 (NF-E2-related factor) binding to and activating AREs. It is known that Nrf2 controls the production of over 250 antioxidant and detoxification proteins (Hu et al., 2006), thereby protecting tissues by increasing cellular antioxidant content and suppressing inflammatory signaling pathways. The transcription factor Nrf2 is a central link between oxidative chemicals, such as phenolic antioxidants and electrophilic compounds, and the activation of ARE. Nrf2 levels are constitutively low as a consequence of its interaction with Keap1, which targets its degradation (Zipper and Mulcahy, 2002). Electrophiles react with key cysteine residues in Keap1, releasing Nrf2 and allowing its translocation to the nucleus. Once within the nucleus, Nrf2 complexes with coactivators such as p300, and binds to the AREs to induce gene transcription of cytoprotective enzymes, resulting in the prevention of toxicity. Activation of Nrf2 protects tissues by increasing cellular antioxidant content and suppressing inflammatory signaling pathways. Identifying novel and potent Nrf2 activators by using the AREc32 cell line to detect ARE activation by small molecules will lead to the identification and development of probes to study protective pathways in multiple tissues. These specific probes are essential to study the ARE pathway, and eventually to determine whether this pathway does activate genes that could protect against a host of diseases, including cardiovascular diseases, obesity, diabetes, Alzheimer's, and Parkinson's disease. This project's aim is to identify novel and potent Nrf2 activators by using the AREc32 cell line to detect ARE activation by small molecules, which will lead to the identification and development of probes to study the ARE pathway. Compounds that were identified in the primary screen were tested in this secondary assay to assess whether a hit also activates Nrf2 transcription of the target gene GCLC. NIH Chemical Genomics Center [NCGC] NIH Molecular Libraries Probe Centers Network [MLPCN] MLPCN Grant: DK081461 Assay Submitter (PI): Curtis Klaassen, University of Kansas Medical Center
# Hepac1c7 cells were seeded into 24-well plates at a density of 30,000 cells/well in 1 mL complete media per well and cultured overnight to allow attachment. Cells were treated the next day with compounds (1 uM)or positive control for 24 h. Total RNA samples were then isolated by using RNAzol B reagent (Tel-Test, Inc., Friendswood, TX) according to the manufacturer's protocol. Total RNAs were reverse-transcribed into cDNA by High Capacity cDNA Archive Kits (Applied Biosystems, Foster City, CA) and the resulting cDNA was used for real-time PCR analysis using SYBR(R) Green PCR Master Mix in a 7900HT Fast Real-Time PCR System.
row,SMILES,relative GCLC transcription
1,COC(=O)c1c(NC(=O)c2ccccc2)sc(C(N)=O)c1C,120% (inactive)
2,COc1ccc(NC(=O)c2cc(-c3ccco3)on2)c(OC)c1,155% (inactive)
3,COc1ccc(NC(=O)c2cc(-c3cccs3)on2)c(OC)c1,157% (inactive)
4,Cc1nc(NCc2ccco2)nc2c1C(=O)CC(C)C2 (stereo not given),158% (inactive)
5,Clc1ccc2c(NCc3ccccn3)ncnc2c1,181% (inactive)
6,COc1ccccc1NC(=O)c1cc(Cl)nc2ccccc12,461%
7,O=C(Nc1ncnc2sc3c(c12)CCCCC3)c1ccco1,109% (inactive) and 134% (inactive)
8,CS(=O)(=O)c1nc(S(=O)(=O)c2ccc(Cl)cc2)c(N2CCOCC2)s1,148% (inactive)
9,O=C(Nc1cccc2ncccc12)c1ccc(Cl)cc1,369%
10,O=C(Nc1ncnc2sc3c(c12)CCC3)c1ccco1,122% (inactive)

# Source: PubChem BioAssay AID652014 (National Center for Advancing Translational Sciences (NCATS), 2013)
